A short description of assay [1]: compound effects on lung adenocarcinoma cell viability – A549, calcein-AM fluorescence, 48 h, basal, profiling panel (AID 1162). To be noted: higher = more signal.
The nature of assay [2]: compound effects on differentiated 3T3-L1 adipocyte viability – cell-based, 3T3-L1 adipocytes, calcein-AM fluorescence, 48 h, basal, profiling panel (AID 1163). To be noted: 3T3-L1 adipocytes viability, higher = more signal.
A short description of assay [3]: compound effects on hepatocellular carcinoma cell viability – HepG2, calcein-AM fluorescence, 48 h, basal, profiling panel (AID 1164). To be noted: higher = more signal.
Assay [4] is described as follows: compound effects on multiple myeloma cell viability – MM1S, calcein-AM fluorescence, 48 h, basal, profiling panel (AID 1165). The conditions noted are these: higher = more signal.
Assay [5] in a line: calcein-AM signal in unstimulated myeloma cells – cell-based, calcein-AM fluorescence, 48 h, PK04 Diversity Set, profiling panel (AID 1166).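 Also: cells grown under basal conditions without added stimulus.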 The conditions noted are these: RPMI8226 myeloma viability, higher = more signal.
A short description of assay [6]: JC-1 mitochondrial signal, unstimulated HepG2 cells – cell-based, JC-1 fluorescence, 24 h, 100 nL compound, profiling panel (AID 1167). The conditions noted are these: HepG2 mitochondrial potential, higher = more signal.
A short description of assay [7]: JC-1 mitochondrial signal, unstimulated adipocytes – cell-based, JC-1 fluorescence, 3T3-L1 adipocytes, 24 h, 100 nL compound, profiling panel (AID 1168). The conditions noted are these: JC-1 mitochondrial fluorescence, higher = more signal, called active from +8 up or from −8 down.
The nature of assay [8]: JC-1 mitochondrial signal, unstimulated myeloma cells – cell-based, JC-1 fluorescence, RPMI8226, 24 h, 100 nL compound, profiling panel (AID 1169). The conditions noted are these: JC-1 mitochondrial potential fluorescence, higher = more signal.
The nature of assay [9]: JC-1 mitochondrial signal, unstimulated MM1S myeloma – cell-based, JC-1 fluorescence, 24 h, 100 nL compound, profiling panel (AID 1170). The conditions noted are these: MM1S mitochondrial potential, higher = more signal.
Assay [10] in a line: resazurin metabolic signal in A549 cells – cell-based, resazurin fluorescence, 24 h, PK04 Diversity Set, profiling panel (AID 1171). To be noted: A549 viability, higher = more signal, called active from +8 up or from −8 down. (In general: The colour change of resazurin is a common sign of viable cells or microbes.)

Z-score data for 16 compounds are collected here from PubChem BioAssay.

The source made the active and inactive calls.
Also: test concentration not given here.

In the case of `COC(=O)C=C(CC(O)c1cccc(Cl)c1)OC` (stereo not given), the z-score in assay [1] was 0.409; in assay [2] it was 0.0036; in assay [3] it was 1.01; in [4], 0.892; in assay [5], -0.221; in assay [6], 0.456. The z-score in [7] was 0.705 (inactive); in assay [8] it was -0.738; in assay [9], -1.36; in assay [10] it was -0.34 (inactive).

As for `O=C1[C@H]2C=C(Br)[C@H](C[C@@H]2c2ccccc2)[C@@]12CO2`, the z-score is -1.18 in [1]; -0.559 in [2]; -0.675 in assay [3]; -2.95 in assay [4]; -2.49 in assay [5]; -1.69 in assay [6]. In addition, the z-score in [7] is 0.0869 (inactive); in assay [8], -0.323; in [9], -0.609; in assay [10], -0.541 (inactive).

Take `C=CCNC(=O)[C@@H]1[C@H]2C(=O)O[C@H](c3ccccc3)[C@H](c3ccccc3)N2[C@H](c2ccccc2OCCO)[C@@]12C(=O)N(C(=O)OCCOC)c1ccc(C#CCNC(N)=O)cc12`: the z-score in assay [1] was 0.843; in assay [2], 0.595; in assay [3], 0.886; in [4], 0.765; in assay [5], 0.425; in assay [6] it was 0.766. For the same compound, the z-score in assay [7] was 0.586 (inactive); in assay [8], 0.159; in [9] it was -0.341; in [10], -0.768 (inactive).

On to `CCCC=C(CCC)[C@@H](NS(=O)(=O)c1cccs1)c1ccc(C(=O)OC)cc1`, for which the z-score in assay [1] is -3.9; in assay [2], 0.532; in [3] it was -5.36; in assay [4] it was -3.33; in assay [5], -4.74; in assay [6], -4.43. Moreover, the z-score in [7] is 1.24 (inactive); in [8] it was -0.819; in assay [9], -2.8; in assay [10] it was 4.56 (inactive).

As for `O=C1C2C=CC(C(O)c3ccc(F)cc3)N(Nc3ccccc3F)C2C(=O)N1c1ccccc1` (stereo not given), the z-score in assay [1] is -1.39; in [2], -1.1; in [3] it was -1.47; in [4], -0.389; in [5] it was -0.233; in assay [6], -1.73. The z-score in assay [7] was -1.08 (inactive); in assay [8], -0.143; in assay [9], 0.396; in [10], 0.0853 (inactive).

Consider `Cc1ccc(S[C@]2(C(=O)NCC(F)(F)F)CC(=O)N(C(C)C)[C@@H]2c2ccc(CO)cc2I)cc1`, for which the z-score is 0.553 in [1]; 0.837 in [2]; -0.0366 in assay [3]; -2.2 in assay [4]; -2.73 in [5]; 0.409 in [6]. Moreover, the z-score is -0.374 (inactive) in assay [7], -0.815 in [8], -1.12 in assay [9] and 0.683 (inactive) in assay [10].

As to `[N-]=[N+]=NCc1ccccc1C[C@]1(C(=O)N2CCOCC2)N=C(c2ccc(OCCCO)cc2)O[C@H]1c1ccccc1N=[N+]=[N-]`, the z-score in assay [1] was -1.37; in assay [2], 1.97; in assay [3] it was -0.956; in [4], -1.28; in [5], -3.42; in assay [6] it was 0.665. Further, the z-score was -0.817 (inactive) in [7], -1.1 in assay [8], -1.47 in assay [9] and -0.678 (inactive) in assay [10].

As for `COCCCNC(=O)C1N=C(c2ccc(OCCCO)cc2)N(c2ccccc2)O1` (stereo not given), the z-score is -0.201 in [1]; 0.829 in [2]; -0.393 in assay [3]; 0.399 in assay [4]; 0.336 in [5]; -0.205 in [6]. The z-score was -0.183 (inactive) in assay [7], -0.492 in [8], -0.213 in assay [9] and 0.938 (inactive) in [10].

On to `CC(=O)N1Cc2ccccc2C[C@@]2(COC(c3ccc(OCCCO)cc3)=N2)C1=O`, for which the z-score in assay [1] is 1.23; in assay [2], 1.93; in [3], 2.01; in [4], -2; in [5] it was 0.151; in assay [6], 0.933. For the same compound, the z-score is 1.59 (inactive) in assay [7], -0.894 in [8], -0.394 in assay [9] and 0.89 (inactive) in [10].

Regarding `CN1C(=O)[C@]2(Cc3ccccc3)N=C(c3ccc(OCCCO)cc3)O[C@@H]2c2ccccc21`, the z-score in assay [1] was -1.55; in assay [2] it was 1.71; in assay [3] it was -1.68; in assay [4], -1.76; in [5], -4.34; in assay [6], 0.288. The z-score is 0.686 (inactive) in [7], -1.16 in [8], -0.976 in assay [9] and -1.81 (inactive) in assay [10].

As for `[N-]=[N+]=NCc1ccccc1C[C@@]1(C(=O)NCC(O)CO)N=C(c2ccc(OCCCO)cc2)O[C@@H]1c1ccccc1N=[N+]=[N-]` (stereo not given in full), the z-score in assay [1] is -2.46; in [2], 0.223; in [3] it was -1.75; in [4] it was -2.92; in [5] it was -3.45; in [6], -0.158. In addition, the z-score in [7] is -0.731 (inactive); in [8], -1.19; in [9] it was -0.999; in assay [10] it was -3.5 (inactive).

In the case of `CCCCCC1=C2CNC(CCC)(C(=O)OC)C=C2C(C)C1=O` (stereo not given), the z-score was -1.22 in [1]; -0.388 in assay [2]; 0.62 in assay [3]; 0.0829 in [4]; -0.282 in assay [5]; -0.24 in [6]. In addition, the z-score was -0.283 (inactive) in [7], -0.18 in assay [8], -1.13 in [9] and -0.606 (inactive) in assay [10].

On to `O=C1C2C=CC(C(O)c3c(F)cccc3Cl)N(Nc3ccccc3)C2C(=O)N1c1ccccc1` (stereo not given), for which the z-score in assay [1] was 1.14; in assay [2] it was -1.4; in assay [3], 0.309; in [4], -0.474; in assay [5], 0.474; in assay [6] it was -1.41. Moreover, the z-score in assay [7] is 0.455 (inactive); in assay [8] it was -0.235; in assay [9], -0.488; in assay [10], -0.0768 (inactive).

For `O=C1OCC=C[C@H]2OC34C=CCN(CCN5CCOCC5)C(=O)[C@H]3N(CCCO)C(=O)[C@@H]4[C@@H]12` (stereo not given in full), the z-score in assay [1] was 0.74; in assay [2], 1.38; in [3] it was 0.811; in assay [4], 1.11; in [5] it was -1.16; in [6], -0.326. Besides, the z-score in [7] was 0.584 (inactive); in assay [8] it was 0.676; in assay [9] it was 0.57; in assay [10], -1.38 (inactive).

For the compound `CCOC(=O)C[C@H]1[C@H](OC(=O)Cc2ccc3c(c2)OCO3)[C@@H](NC(=O)c2ccc3ccccc3c2)c2cc(OCCCO)ccc2N1C(=O)c1ccccc1`, the z-score in [1] is 1.38; in assay [2], -0.377; in assay [3], 0.778; in [4] it was -0.41; in [5], -0.377; in assay [6], 1.27. In addition, the z-score was 1.14 (inactive) in [7], 0.621 in assay [8], -0.334 in [9] and 0.859 (inactive) in assay [10].

For the compound `COc1ccc([C@H]2OC[C@@H]3CC4(CC=CC4)C(=O)N32)cc1`, the z-score in assay [1] was 0.262; in [2] it was -0.238; in assay [3] it was -0.0409; in [4] it was -0.58; in assay [5], 0.055; in assay [6], -0.301. Besides, the z-score in [7] was 0.197 (inactive); in assay [8] it was -0.54; in assay [9] it was 0.17; in assay [10], -0.312 (inactive).
